Screen size: about 220,000 compounds; about 970 (0.44%) were called active. Many of the other results were omitted from the sample, so actives are more common in it than they were. A number with no mark means an inactive call. No stated cut-off is given here; in the data, active means activation above about 27%; inactive means the rest.
Biological target: Neuropeptide Y receptor type 2 (Homo sapiens) (UniProt P49146)
Test: human Y2 receptor positive modulation or activation – cell-based, primary screen (AID 1359);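 further: cells stimulated with NPY near EC25 plus isoproterenol at EC100; 0% = vehicle plus submaximal agonist and 100% = vehicle plus saturating agonist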
Details: cells expressing NPY-Y2, potentiator/agonist read-out; at 3.6 µM; stronger effect = higher value

Neuropeptide Y receptor type 2 (Homo sapiens), sequence (P49146 whole entry, looked up): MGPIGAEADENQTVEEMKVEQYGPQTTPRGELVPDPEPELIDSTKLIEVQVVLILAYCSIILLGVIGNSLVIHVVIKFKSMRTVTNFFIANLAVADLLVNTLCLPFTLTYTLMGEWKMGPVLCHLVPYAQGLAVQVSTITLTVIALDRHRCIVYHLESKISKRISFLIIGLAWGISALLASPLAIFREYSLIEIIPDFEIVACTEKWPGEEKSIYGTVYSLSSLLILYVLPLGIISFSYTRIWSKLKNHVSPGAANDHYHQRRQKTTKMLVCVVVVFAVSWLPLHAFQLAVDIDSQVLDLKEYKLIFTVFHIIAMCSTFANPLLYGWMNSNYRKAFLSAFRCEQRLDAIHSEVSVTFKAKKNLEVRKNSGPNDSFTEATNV

| SMILES | activation |
| --- | --- |
| COc1ccc(C2c3c(C)nn(-c4ccccc4)c3NC(=O)N2c2ccccc2)cc1 (stereo not drawn) | 11.1% |
| CCCCCCCC1(C)NC(=O)N(CC(=O)Nc2cc(C)on2)C1=O (stereo not drawn) | 8.45% |
| C=Cn1c(C(=O)O)ccc1-c1ccc(OC)cc1 | -9.57% |
| O=[N+]([O-])c1ccc(N2CCN(CC(O)COc3ccccc3)CC2)cc1 (stereo not drawn) | -7.01% |
| O=C(Nc1ccccc1)Nc1ccc(C(F)(F)F)cn1 | 4.92% |
| COc1cc(NC(=S)NCc2ccc(S(N)(=O)=O)cc2)cc(OC)c1 | 4.03% |
| O=C(NCc1ccccc1)c1ccc(S(=O)(=O)Nc2cccc(C(F)(F)F)c2)cc1 | 47.4% (active) |
| OC(COCc1ccco1)CN1CCN(c2ccccc2)CC1 (stereo not drawn) | -8.6% |
| Cc1cc(C)c(NC(=O)C[N+](C)(C)CC(O)COc2cccc3ccccc23)c(C)c1 (stereo not drawn) | 71.5% (active) |
| COc1ccc(C(=O)C2CCCN(Cc3cccn3-c3ccccn3)C2)c(C)c1 (stereo not drawn) | 89.8% (active) |
| C/C=C/C=C/C(=O)OCC(=O)Nc1ccc(Cl)cc1 | -15.7% |
| NC(=O)c1ccc(N2CCOCC2)nc1 | -10.3% |
| OC(COCC1COc2ccccc2O1)CN1CCN(c2ccc(F)cc2)CC1 (stereo not drawn) | 80.4% (active) |
| Cc1ccccc1C(CC(=O)c1cccs1)C(C#N)C#N (stereo not drawn) | 4.09% |
| CC(=O)c1cccc(NC(=O)Nc2ccc(C)cc2)c1 | 6.31% |
| COc1ccccc1OCCNC(=O)c1cc([N+](=O)[O-])cc([N+](=O)[O-])c1 | -7.14% |
| Cc1cccc(OCC(O)CN2CCN(CCN3C(=O)c4cccc5cccc(c45)C3=O)CC2)c1C (stereo not drawn) | 30.4% |
| Cc1ccc(S(=O)(=O)N2CCN(C(=O)COC(=O)c3c(C)noc3C)CC2)c(C)c1 | -1.02% |
| Cc1cccc(C)c1NC(=O)C(c1ccccc1)N1CC(=O)Nc2ccccc21 (stereo not drawn) | -1.44% |
| CC(=O)c1c(C)[nH]c(C(=O)COC(=O)c2cccc(S(=O)(=O)N(C)c3ccccc3)c2)c1C | 10.4% |

| SMILES | activation |
| --- | --- |
| Cc1c(Cl)cccc1NC(=O)CSc1ccc(-c2cccnc2)nn1 | 2.4% |
| O=C1c2ccccc2C(=O)c2c1cccc2N1CCN(Cc2ccccc2)CC1 | 48.8% (active) |
| O=C(COC(=O)c1n[nH]c2ccccc12)NCc1ccccc1 | -3.06% |
| COC(=O)c1ccccc1NC(=O)c1ccccc1NS(C)(=O)=O | -6.98% |
| Cc1ccc(CNC(=O)Cn2c(=O)c3sccc3n(Cc3cccc([N+](=O)[O-])c3)c2=O)cc1 | 5.29% |
| O=C(Nc1sc2c(c1-c1nc3ccccc3[nH]1)CCCC2)C1CC1 | 30.3% (active) |
| CCN(C(=O)COc1cccnc1[N+](=O)[O-])C1CCS(=O)(=O)C1 (stereo not drawn) | -0.31% |
| COc1cc(NC(=O)c2cccnc2SC)cc(OC)c1 | 6.08% |
| COc1ccc(NC(=O)c2cn(-c3ccccc3)nc2SC)cc1 | -16% |
| O=C(Nc1ccccc1)N1CCN(C2c3ccccc3-c3ccccc32)CC1 | -13.1% |
| COCC1CCCN(Cc2nc(-c3ccc4c(c3)OCO4)no2)C1 (stereo not drawn) | -10.6% |
| CCCCc1cc2c(s1)CCCC/C2=N/O | 5.62% |
| CC(C)OCCCNC(=S)N1CCC(C(=O)c2ccc3c(c2)OCCO3)CC1 | -6.61% |
| CC(C)NC(=O)NNc1c(Cl)cncc1Cl | -6.55% |
| Oc1ccc(/C=N/Nc2ccc(C(F)(F)F)cn2)cc1O | 28.2% (active) |
| CC(=O)NCC(O)c1ccc([N+](=O)[O-])cc1 (stereo not drawn) | 7.64% |
| CC(CO)NCC12CC3CC(CC(C3)C1)C2 (stereo not drawn) | 2.65% |
| C[n+]1ccc(/C=C/c2c[nH]c3ccccc23)cc1 | 3.07% |
| Cc1cccc(NC(=O)CN2C(=O)CNC2=O)c1 | -5.86% |
| COc1ccc(CC(=O)NCc2nnc(SCC(=O)Nc3ncc(C)s3)n2C)cc1 | -1.91% |

| SMILES | activation |
| --- | --- |
| CCOC(=O)C(Sc1ncc(C#N)c(N)n1)C(C)C (stereo not drawn) | 41.9% (active) |
| Cc1ccc(NS(=O)(=O)c2cccs2)cc1S(=O)(=O)N1CCCCCC1 | 3.99% |
| CCS(=O)(=O)N1CCCC(C(=O)NCc2ccc(C)cc2)C1 (stereo not drawn) | 13% |
| O=C(N1CCCCC1)N1CCN(C(=O)N2CCCCC2)CC1 | -11.1% |
| COc1ccc(NS(=O)(=O)c2cc(NC(=O)CC(=O)c3ccc([N+](=O)[O-])cc3)ccc2C)cc1 | -11.2% |
| Cc1cc(C)cc(OCC(=O)NCc2cc(C)nc3ccccc23)c1 | -3.92% |
| CCSc1nnc(NC(=O)Cc2ccccc2OC)s1 | -5.68% |
| COc1ccc2c(c1)c1ncn(Cc3ccccn3)c(=O)c1n2C | -3.5% |
| Cc1cccc(NC(=O)C(C)N2C(=O)C3C4CC(C(Br)C4Br)C3C2=O)c1 (stereo not drawn) | 33.6% (active) |
| OCCNCc1cccc(OCc2ccccc2Cl)c1 | -2.33% |
| Cc1ccc(NC(=O)O/N=C/c2cccc([N+](=O)[O-])c2)cc1 | -2.02% |
| COCCCNC(NC(=O)c1ccc(C)cc1)C(Cl)(Cl)Cl (stereo not drawn) | 15.8% |
| CCOC(=O)c1c(NC(=O)C2CCN(S(=O)(=O)c3ccc(Cl)cc3)CC2)sc2c1CCCC2 | -5.8% |
| O=C(Nc1cccc(S(=O)(=O)Nc2ccc(Cl)cc2)c1)c1ccc2c(c1)OCCO2 | 35% (active) |
| CCOc1ccc(C(=O)NC2CCN(CC(=O)NCc3cccs3)CC2)cc1 | 13.5% |
| O=C(Nc1nc2ccc([N+](=O)[O-])cc2s1)c1ccncc1 | 17.8% |
| Cc1ccc(Nc2nc(CSc3nnc(-c4ccncc4)n3-c3ccccc3C)cs2)cc1 | 2.6% |
| CCO[C@H]1OC(C(=O)N2CCN(Cc3ccccc3)CC2)=C[C@@H](c2cn(C(C)=O)c3ccccc23)[C@@H]1CCCO | -8.85% |

From PubChem BioAssay AID1359 (The Scripps Research Institute Molecular Screening Center, 2008)
